Luciferase inh = inhibitors of firefly (Photinus pyralis) luciferase. P08659. actives 2.5% (n = 76,000). purified P. pyralis luciferase, luminescence, biochemical. AID 1347043. Potency, µM (titrated, usually from 115 µM), hits mostly inhibitors; note: nearly all actives have a fitted effect of over 65% in size
Target sequence (P08659 whole entry, looked up): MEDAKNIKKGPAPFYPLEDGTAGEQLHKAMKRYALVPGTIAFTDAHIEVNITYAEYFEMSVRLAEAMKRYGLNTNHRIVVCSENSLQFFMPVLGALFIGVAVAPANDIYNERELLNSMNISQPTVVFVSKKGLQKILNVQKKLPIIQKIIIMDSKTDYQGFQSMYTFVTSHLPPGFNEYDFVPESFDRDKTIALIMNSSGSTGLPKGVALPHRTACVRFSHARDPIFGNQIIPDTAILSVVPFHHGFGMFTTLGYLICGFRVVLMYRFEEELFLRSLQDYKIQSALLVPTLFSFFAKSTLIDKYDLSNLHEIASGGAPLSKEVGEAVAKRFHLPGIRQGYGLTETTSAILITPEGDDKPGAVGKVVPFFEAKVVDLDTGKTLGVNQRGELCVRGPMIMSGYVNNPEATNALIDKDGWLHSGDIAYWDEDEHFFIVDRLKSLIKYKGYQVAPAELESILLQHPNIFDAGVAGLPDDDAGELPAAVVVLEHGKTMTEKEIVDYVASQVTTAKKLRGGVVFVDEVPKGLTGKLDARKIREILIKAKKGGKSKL
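Purified P. pyralis luciferase (10nM final) in 50mM Tris acetate pH 7.5, 10mM Mg acetate, 0.01% Tween-20, 0.05% BSA with 10uM D-luciferin and 10uM ATP. Compounds titrated qHTS. Luminescence imaged on CCD.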
GPT2 inhibitor = GPT2 alanine aminotransferase inhibition. Recombinant GPT2, coupled pyruvate oxidase/HRP Amplex Red fluorescence. Potency, µM (series often up to 57.7 µM), hits mostly inhibitors. actives 0.25% (n = 100,000); note: nearly all actives have a fitted effect of over 60% in size
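Fluorescence read-out: pyruvate from GPT2 turnover coupled to pyruvate oxidase, HRP and Amplex Red (0.2mM ThPP, 0.2U/mL PO and HRP, 50uM Amplex final). Substrates 250uM a-KG, 2mM L-alanine; enzyme 10ng/uL; 30 min RT.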
NPR1 antag = blocks ANP-stimulated signaling of human Npr1 receptor. Potency, µM (highest dose often 46.3 µM), hits mostly inhibitors. actives 1.6% (n = 76,000). HEK293 hNpr1 GloSensor cGMP, ANP-stimulated luminescence; calls by dose curve; note: nearly all actives have a fitted effect of over 60% in size
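Compound pre-incubated 30 min at room temperature on GloSensor-loaded HEK293 cells stably carrying hNpr1 and the pGS-40F cGMP biosensor. Stimulation uses hNppA at 0.1 nM final; luminescence is taken at baseline and 20 min post-agonist.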
3T3 cytotox = cytotoxic compounds in NIH 3T3 cells; Potency, µM (highest dose often 96.7 µM), actives largely listed as inhibitors; actives 4.3% (n = 94,000); NIH 3T3 viability, CellTiter-Glo ATP luminescence, 48-72 h; note: nearly all actives have a fitted effect of over 55% in size
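First NIH 3T3 cells are plated at 400 cells/well; next compound is pinned in; then plates incubate 48 or 72 hr at 37 °C; finally CellTiter-Glo is added and luminescence read after 10 min.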
HEK293 tox = cytotoxic compounds in HEK 293 cells; actives 6.6% (n = 94,000); Potency, µM (top dose mostly 115 µM), usual class: inhibitors; HEK 293 viability, ATP luminescence (CellTiter-Glo), 48-72 h; note: nearly all actives have a fitted effect of over 60% in size
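qHTS cytotoxicity; HEK 293, 250 cells/well; compound pinned; 48 or 72 hr, 37 degree Celsius, 5% CO2, 95% humidity; CellTiter-Glo, 10 min RT; luminescence (ATP).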
Large screens that a line does not name were inactive. In the library only some 10% were active in any assay of this set; here they are far more common. Unless noted, calls come from the whole dose curve; as a rule, active = well fitted curve in the direction sought with a large enough effect; inconclusive = small, poorly fitted or top-dose-only effect, or another doubt; inactive = no such curve, though single readings can be large; an effect the other way counts as inactive or inconclusive.

COc1ccc(CN2Cc3[nH]nc(-c4ccc(CO)cc4)c3CC2=O)cc1	3T3 cytotox inconclusive
O=C(NC1CCCN(c2cc(-c3ccccc3)[nH]n2)C1)c1ccc2cc[nH]c2c1 (centres undefined)	Luciferase inh 14µM, GPT2 inhibitor inconclusive, NPR1 antag inconclusive, 3T3 cytotox inconclusive, HEK293 tox inconclusive
COc1ccc(CN2CC3(CCN(C(=O)Cc4c(F)cccc4Cl)CC3)C2=O)cc1	3T3 cytotox inconclusive, HEK293 tox inconclusive
O=C(NCc1ccc2c(c1)OCO2)c1ccc(-c2ccc(N3CCSCC3)nc2)cc1	Luciferase inh inconclusive, 3T3 cytotox inconclusive, HEK293 tox inconclusive
COc1ccc([C@@H]2CN(C(=O)CCc3c(C)noc3C)C[C@H]2N(C)C)cc1	none
COc1cccc(-c2cc(C3CCN(C(=O)Nc4cc(C)cc(C)c4)CC3)[nH]n2)c1	3T3 cytotox inconclusive, HEK293 tox 40µM
COc1ccc(-c2cc(N3CCCC(NC(=O)c4ccoc4)C3)n[nH]2)cc1 (centres undefined)	Luciferase inh 22µM, HEK293 tox inconclusive
COc1ccc(NC(=O)[C@@H]2C[C@@H](c3cccc(C(F)(F)F)c3)N(CC3CCOCC3)C2)cc1	3T3 cytotox inconclusive, HEK293 tox inconclusive
Cn1nccc1C(=O)N1C[C@@H](F)C[C@H]1C(=O)N1CCCCC1	none
CC(C)NC(=O)N[C@H]1CCN2C(=O)c3cc(-c4ccccc4F)ccc3NC(=O)[C@@H]2C1	GPT2 inhibitor inconclusive, HEK293 tox inconclusive
Cc1ccc2c(n1)OC1(CCCC1)CN(Cc1ccc3c(c1)OCO3)C2=O	3T3 cytotox inconclusive, HEK293 tox inconclusive (no result: Luciferase inh, NPR1 antag)
Cc1ccc(-c2nc(C(=O)NCc3ccco3)no2)cc1	Luciferase inh 15.8µM
CCc1ccccc1OCC(=O)c1ccc2c(c1)N(CC(=O)Nc1ccc(F)cc1)C(=O)CO2	3T3 cytotox 32µM, HEK293 tox 40µM
COc1ccc(NC(=O)Cn2c(N3CCc4ccccc4C3)nc(C)cc2=O)cc1Cl	3T3 cytotox 35µM, HEK293 tox 40µM
Cc1ccc(NC(=O)Nc2ccccc2)c(=O)n1CC(=O)N1CCN(c2ccccc2)CC1	Luciferase inh 11µM, HEK293 tox inconclusive
CN1c2cc(C(=O)Nc3ccc(Br)cc3)ccc2C(=O)N2CCCCC21 (centres undefined)	Luciferase inh 32µM, 3T3 cytotox inconclusive, HEK293 tox inconclusive
Cc1noc(C)c1-c1cnc(NC(=O)c2ccc(Cl)cc2)c2c1CCO2	3T3 cytotox 89µM
CCOc1cc(C(=O)N2CCC(Cc3nc(-c4cnccn4)no3)CC2)cc(OCC)c1OCC	GPT2 inhibitor inconclusive, 3T3 cytotox inconclusive
Cc1ccc(C)c(Cn2ccn3nc(-c4ccc(F)cc4)c(CO)c3c2=O)c1	NPR1 antag inconclusive, 3T3 cytotox inconclusive, HEK293 tox 35µM
COc1ccc(-c2cc(N3CCCC(NC(=O)c4ccc(C)cc4C)C3)n[nH]2)cc1 (centres undefined)	Luciferase inh 16µM, HEK293 tox inconclusive
CC(C)CN1C(=O)CO[C@H](c2ccc(NC(=O)c3ccc(C(F)(F)F)cc3)cc2)[C@H]1CO	Luciferase inh 45µM, NPR1 antag 13µM, 3T3 cytotox inconclusive, HEK293 tox inconclusive
CCN(CC)CC(C)NC (centres undefined)	none (no result: Luciferase inh, NPR1 antag)
O=C(Nc1cccc(-c2ccc(N3CCCC3)nn2)c1)Nc1c(F)cccc1F	Luciferase inh 14µM, 3T3 cytotox inconclusive, HEK293 tox inconclusive
COc1ccc(Nc2n[nH]c(C(O)c3cccc(C(F)(F)F)c3)n2)cn1 (centres undefined)	3T3 cytotox inconclusive, HEK293 tox inconclusive
CC(Cn1ccnc1-c1cc2n(n1)CCCNC2)N1CCN(C)CC1 (centres undefined)	none
COC(=O)NC1CCCN(Cc2cccc(-c3ccc(C)c(Cl)c3)c2)C1 (centres undefined)	3T3 cytotox inconclusive, HEK293 tox 44.7µM (no result: Luciferase inh, NPR1 antag)
COc1ccc(C(=O)Nc2ccc([C@H]3OCC(=O)N(C(C)C)[C@@H]3CO)cc2)cc1OC	none
Cc1cc2nc3n(c(=O)c2n1CC(=O)Nc1ccc(Br)cc1F)CCCCC3	3T3 cytotox inconclusive, HEK293 tox 25µM
CC(=O)c1ccc(NC(=O)O[C@@H]2CO[C@H]3[C@@H]2OC[C@@H]3NC(=O)COc2ccccc2)cc1	3T3 cytotox inconclusive, HEK293 tox inconclusive
Cc1ccsc1C(=O)N1CCN(C(=O)c2nnn3c2COC(c2ccccc2)C3)CC1 (centres undefined)	HEK293 tox inconclusive
O=C1c2cnc(-c3ccccc3)nc2OCCN1Cc1ccc(F)cc1F	HEK293 tox 112µM
CC(C)c1ccc(CC(=O)N2CCCc3ncc(C(=O)N4CCCC[C@@H]4Cc4ccccc4)cc32)cc1	GPT2 inhibitor inconclusive, 3T3 cytotox 35µM, HEK293 tox 45µM
Cc1nn(-c2ccc(C(C)(C)C)cc2)c(C)c1[C@@H]1C=C[C@@H](NC(=O)c2cccs2)C1	Luciferase inh 20µM, 3T3 cytotox inconclusive, HEK293 tox 35µM
Cc1ccc2c(n1)O[C@@H](COCc1ccccc1)CN(Cc1ccc3c(c1)OCO3)C2=O	3T3 cytotox 12.6µM, HEK293 tox inconclusive (no result: Luciferase inh, NPR1 antag)
O=C(NCC(F)F)C1CCN(C(=O)c2ccc(-c3cncnc3)cc2)CC1	none (no result: Luciferase inh, GPT2 inhibitor, NPR1 antag)
O=c1cc(-c2ccccn2)oc2c(Nc3cccnc3)nccc12	3T3 cytotox 11µM, HEK293 tox inconclusive
COc1ccc(-c2cnc([C@@H]3COCCN3C3CCCCC3)[nH]2)cc1	3T3 cytotox inconclusive, HEK293 tox 32µM
CCN1CCN(C(=O)CC2CCCN(c3cnn(CC)c(=O)c3)C2)CC1 (centres undefined)	none
Cc1ccc(NC(=O)Cn2ccn3nc4c(c3c2=O)CCCCC4)cc1F	none
C=CCn1nc(C(=O)N2CCOCC2)c2c1CCC(NCc1c(OC)ccc3ccccc13)C2 (centres undefined)	none
Cc1cc(C)n(Cc2ccc(C(=O)N3CCC(N4C[C@H](O)C[C@H]4C(=O)NC4CCCCC4)CC3)o2)n1	none
COc1ccc(C(=O)NC[C@H]2Cn3c(-c4ccc(F)cc4)cnc3CO2)cc1	NPR1 antag inconclusive, 3T3 cytotox inconclusive, HEK293 tox inconclusive
COCCCNC(=O)c1ccc2nc(-c3cccnc3)oc2c1	3T3 cytotox inconclusive, HEK293 tox inconclusive (no result: Luciferase inh, NPR1 antag)
CCCCc1ncc(CN(C)CC2CCCN(CCc3ccc(F)cc3)C2)[nH]1 (centres undefined)	GPT2 inhibitor inconclusive, 3T3 cytotox inconclusive, HEK293 tox 39.8µM
